In the supplement of paper PMC3545927:
Some of the results follow. How many sequences the whole screen found active is unknown.

Biological target: furin, P09958
Experiment: furin cleavage Z-score vs untreated control; higher = more cleavage, active = 3.5 or more, inactive = 1 or less, 8 variable residues between constant flanks
In short: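 Purified furin digested bead-held 8-mer peptide–cDNA fusions at 1:10 enzyme:substrate in 0.01 ml of 50 mM HEPES pH 7.5 with CaCl2 and NaCl for 7.5, 15 or 30 min. The cleavage Z-score compares sequencing counts of released DNA with furin-free reactions on a log scale, with lowess adjustment and median absolute deviation scaling.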

Sequence of furin, P09958 (P09958 whole entry): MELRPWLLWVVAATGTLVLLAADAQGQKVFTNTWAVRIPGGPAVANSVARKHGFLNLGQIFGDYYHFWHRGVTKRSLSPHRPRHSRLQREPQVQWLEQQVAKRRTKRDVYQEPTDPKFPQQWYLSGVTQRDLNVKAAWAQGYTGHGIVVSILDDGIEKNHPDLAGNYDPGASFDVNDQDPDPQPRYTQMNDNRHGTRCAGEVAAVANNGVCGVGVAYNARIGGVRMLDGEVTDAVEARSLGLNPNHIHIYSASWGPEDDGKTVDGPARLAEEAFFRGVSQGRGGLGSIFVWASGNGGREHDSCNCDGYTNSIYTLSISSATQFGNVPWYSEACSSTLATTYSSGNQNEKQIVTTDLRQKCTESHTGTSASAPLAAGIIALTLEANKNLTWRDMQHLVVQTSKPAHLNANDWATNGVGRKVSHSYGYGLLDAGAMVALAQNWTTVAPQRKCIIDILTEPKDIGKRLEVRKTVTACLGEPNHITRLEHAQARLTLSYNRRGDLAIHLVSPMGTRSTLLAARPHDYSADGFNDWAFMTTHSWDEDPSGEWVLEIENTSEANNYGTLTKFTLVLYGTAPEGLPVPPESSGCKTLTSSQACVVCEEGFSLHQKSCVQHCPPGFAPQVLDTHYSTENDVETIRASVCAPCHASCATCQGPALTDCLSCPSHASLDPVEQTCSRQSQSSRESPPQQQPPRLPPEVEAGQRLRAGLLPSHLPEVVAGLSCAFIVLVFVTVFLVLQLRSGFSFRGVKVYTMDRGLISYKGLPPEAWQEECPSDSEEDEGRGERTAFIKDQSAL

Sequence	furin cleavage Z-score (7.5 min)	furin cleavage Z-score (15 min)	furin cleavage Z-score (30 min)
CAEAEVPCHRAGNASASA [HC2443]	1.31	1.69	-0.0334 (inactive)
CAPLEVVTSTAGNASASA [HC2279]	0.247 (inactive)	0.62 (inactive)	0.87 (inactive)
CAKPAIIPDRAGNASASA [HC1006]	-0.622 (inactive)	0.0184 (inactive)	-0.00549 (inactive)
CAGAVQNEITAGNASASA [HC975]	-1.74 (inactive)	-0.537 (inactive)	-1.39 (inactive)
CAGCPPDSDAAGNASASA [HC1348]	0.143 (inactive)	-0.261 (inactive)	-1.34 (inactive)
CARQRRVAGLAGNASASA [FS-2767]	-1.21 (inactive)	-0.684 (inactive)	1.04
CARQRRHPELAGNASASA [FS-2763]	2.08	1.42	4.23 (active)
CARQRRPWEPAGNASASA [FS-2366]	-0.356 (inactive)	-0.595 (inactive)	-1.76 (inactive)
CARQRRSSGHAGNASASA [FS-3164]	6.61 (active)	6.83 (active)	6.04 (active)
CARQRRSHVLAGNASASA [FS-2766]	2.3	4.17 (active)	4.75 (active)
CASRSLTPCTAGNASASA [HC719]	-0.572 (inactive)	-2.71 (inactive)	0.443 (inactive)
CANYATGNLPAGNASASA [HC242]	-0.747 (inactive)	0.727 (inactive)	-1.07 (inactive)
CAFRRRGRRSAGNASASA [FS-1325]	7.29 (active)	7.04 (active)	5.71 (active)
CAKRRRGRKSAGNASASA [FS-679]	0.804 (inactive)	2.45	1.45
CAYHFRGRRSAGNASASA [FS-1438]	8.22 (active)	8.64 (active)	7.23 (active)
CAVKKRKGRVAGNASASA [FS-922]	3.3	4.91 (active)	6.5 (active)
CACVVIVGRVAGNASASA [HC1000]	0.746 (inactive)	-1.22 (inactive)	1.75
CARMKRAGRVAGNASASA [FS-1751]	5.19 (active)	5.19 (active)	5.87 (active)
CARMKRIFYRAGNASASA [FS-3162]	0.804 (inactive)	2.26	-0.0374 (inactive)
CAEVVRSTWVAGNASASA [HC130]	-1.7 (inactive)	-0.333 (inactive)	-1.26 (inactive)
CALVNLLPAIAGNASASA [HC1100]	1.21	0.684 (inactive)	0.808 (inactive)
CARNLGKVIDAGNASASA [HC219]	-0.809 (inactive)	0.0222 (inactive)	-1.18 (inactive)
CATQGCNCSIAGNASASA [HC311]	-0.897 (inactive)	-0.922 (inactive)	-0.937 (inactive)
CARKRRAKREAGNASASA [FS-1650]	13 (active)	13.6 (active)	9.6 (active)
CAGDGRSYRGAGNASASA [FS-529]	-0.56 (inactive)	-0.653 (inactive)	-0.179 (inactive)
CARMDRVKKEAGNASASA [FS-953]	0.785 (inactive)	2.5	3.22
CARPRRMKREAGNASASA [FS-710]	12.1 (active)	12.6 (active)	8.41 (active)
CAVMGRMKREAGNASASA [FS-892]	13 (active)	13.9 (active)	9.25 (active)
CARPRRTKKTAGNASASA [DV3]	0.136 (inactive)	1.59	1.15
CAGKGRKYREAGNASASA [FS-125]	8.32 (active)	9.76 (active)	7.89 (active)
